This note sets out measurements from PubChem BioAssay (NCATS).

Records with an inconclusive call do not appear. Activity calls are given as the source filed them. Calls follow the shape of the dose curve; as a rule, active = well fitted inhibition curve with a large enough effect; inconclusive = small, poorly fitted or top-dose-only effect; inactive = flat fitted curve, though single readings scatter.

The assay has as its target Aldehyde dehydrogenase, mitochondrial (Homo sapiens) (UniProt P05091). The assay is described as follows: qHTS for Inhibitors of the Aldehyde Dehydrogenase Family (ALDH2) Primary screen (AID 2061308).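 Also: plate controls were vehicle for no effect and reference inhibitor for full effect; nearly all actives have a fitted effect of over 55% in size.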 The settings on record: ALDH2 enzyme inhibition qHTS, 1536-well; series mostly up to 56 µM; activity change, negative = inhibition: at the top concentration.
For the compound `CCCCCOc1cc2c(cc1-c1cc(/C=C/C(=O)O)ccc1O)C(C)(C)CCC2(C)C`, the “activity change, negative = inhibition” value was -4.73% (inactive). The same measure for `CCOc1ccc(CCNC(=O)c2cc3cccnc3n2Cc2cccc(C)c2)cc1OCC`: -0.752% (inactive); for `CC[C@H](C)[C@H](NC(=O)[C@H]1CCCCN1C)C(=O)N(COC(=O)CC(C)C)[C@H](C[C@@H](OC(C)=O)c1nc(C(=O)N[C@@H](Cc2ccc(O)cc2)C[C@H](C)C(=O)O)cs1)C(C)C`: -2.41% [at 1.12 µM] (inactive); for `COc1cccc(CNc2ccc(S(=O)(=O)Nc3nccs3)cc2)c1OC`: 17.9% (inactive). For `CO[C@H]1[C@H](O)[C@H](O[C@H]2CC[C@]3(C=O)C4CC[C@]5(C)[C@H](C6=CC(=O)OC6)CC[C@]5(O)C4CC[C@@H]3C2)O[C@@H](C)[C@@H]1O` (stereo not given in full) the value was 3.15% [at 28 µM] (inactive).
